Our source for the median seed-adjusted z-score values is PubChem BioAssay AID1347426 (Functional Genomics Laboratory (NCATS/FGL), 2020).

The whole screen tested about 31,000 sequences, of which about 1,400 (4.5%) were called active. This is one part of a sample in which actives are shown more often than they occur. Values without a mark were called inactive.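 The calls were made as follows: active = median seed-adjusted z-score above 1 or below -1; inactive = the rest.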

This experiment is described as follows: Novel Modifiers of Survival Motor Neuron (SMN) Protein: Gene Identification via Genome-wide siRNA Screen.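 Also: luminescence tracks full-length SMN protein made from the SMN2 reporter.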 As to conditions: HEK293T SMN2-luciferase reporter, siRNA knockdown, 72 h; actives lie on both sides. A digest of the protocol:
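siRNA screen, 10418 genes ×3 siRNAs; 1 pmol/well, lipid reverse transfection into HEK293T SMN2-luc reporter line. 72 h, 37 °C, 5% CO2; ONE-Glo readout. Data: neg-ctrl normalized, log10, MAD; hit = MAD >1.0 or < -1.0.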
(Reporter assays use an easily measured gene product as a stand-in for the process of interest.)
Regarding CAAUCACUGUGGAAUAUCATT against INPPL1, the median seed-adjusted z-score is 0.199.

Consider CCACCUAGCUUGUAACGAATT against EP400, for which the median seed-adjusted z-score was 1.83 (active).

On to GGCAUUACCGUGUAUAACATT against CHST10, for which the median seed-adjusted z-score was 0.115.

Take CAGACACCUUCAUACCUUATT against BHMT: the median seed-adjusted z-score is 0.

As for GAGUGGAAGUUAUCUGUCATT against WBSCR22, the median seed-adjusted z-score was -0.21.

As to GCAAGUACCUGAGAACGGATT against APOB, the median seed-adjusted z-score was -0.0862.

For GGCUAACUCGAUUUAAGCATT against TIGD2, the median seed-adjusted z-score was -0.13.

On to CACCUGCGAGUGUUCCAAUTT against CSTB, for which the median seed-adjusted z-score was 1.08 (active).

GGAAUUUCAUGUUCGGAAUTT against PAFAH2: the median seed-adjusted z-score is 0.0216.

For CCGUUAGACCAGAACGGAATT against MGA, the median seed-adjusted z-score was 0.0136.

For GUAGCAGGGCUGAACCCAUTT against ZMAT5, the median seed-adjusted z-score is 0.292.

AAAUGUAACCUUUUGCUUUTT against DAD1: the median seed-adjusted z-score is -0.45.

GCUUUCUACAAGUAUAAGATT against ERO1LB: the median seed-adjusted z-score is 0.565.

For GAUUGCAUAUUACAAACGATT against GIN1, the median seed-adjusted z-score is -0.0585.

For GGCGGCAAGACGUAAGGAATT against SEMA3B, the median seed-adjusted z-score was 0.000251.

As to CUAUGACCCUUACCCGUAUTT against FMOD, the median seed-adjusted z-score was -1.32 (active).

Consider CCCACUACAGAAGACUUAUTT against SLC4A1, for which the median seed-adjusted z-score was -0.861.

Take GAAAGACAGAUCAAGAUUUTT against HOXB7: the median seed-adjusted z-score was -0.153.

On to CCAUUUGAGGUGAACCGUATT against RFWD3, for which the median seed-adjusted z-score is 0.554.

With CACCUACUCUGACAACCAATT against HSPA1L, the median seed-adjusted z-score is -1.27 (active).

With CAGUGCUACUUGGAAUGUUTT against RHOJ, the median seed-adjusted z-score was -0.304.

Turning to CUAUCACUCUGGAACUGGATT against SMC2, the median seed-adjusted z-score is -0.052.

Turning to AGAUAAGAAUCGCAUGACATT against ARHGAP9, the median seed-adjusted z-score was 0.

With GACUGAUGCUUUGACUGAATT against NPTX2, the median seed-adjusted z-score was 0.0558.

Take CGAUGGUAUUGACUAAGUUTT against HSPA1L: the median seed-adjusted z-score is -1.27 (active).

With GGCCUAAGCUAAAUCGAGATT against SKP2, the median seed-adjusted z-score is -0.126.

Take AAGUUAGUCCUAAAGUGUATT against UCHL1: the median seed-adjusted z-score is -0.421.

On to GCCCUACAUGGUAAAUUCATT against GTDC1, for which the median seed-adjusted z-score was 0.2.

Regarding CUGUGGGAGUUAUUGUCAATT against CDH13, the median seed-adjusted z-score was 0.

With GAAUGACCUUGAACAAUGATT against ABTB2, the median seed-adjusted z-score was 0.432.

With GGACGGUACUACAGUGUAATT against HDAC8, the median seed-adjusted z-score was 0.835.

GGAAAACAAGCUCAUCAAUTT against HOXA6: the median seed-adjusted z-score is -0.282.

On to GAUCGUUGCAAAGUUCUUATT against CPSF6, for which the median seed-adjusted z-score was -2.38 (active).

CAACCAAUAUAGAACUUCATT against RBBP5: the median seed-adjusted z-score was 0.169.

Regarding CAAAGAACCUAUCCGCUUATT against GGA2, the median seed-adjusted z-score is -0.142.

As for GAGUCAACCCAUACAUUAATT against PLS1, the median seed-adjusted z-score is -0.0715.

Consider CAACCAACCUGCAUCUAGATT against TRIM33, for which the median seed-adjusted z-score is 0.316.

For GAUGGGACAUCGUUGCUCATT against OASL, the median seed-adjusted z-score was 1.02 (active).

Take UUUUGUUCAUAUAACGUCATT against IFNA1: the median seed-adjusted z-score is -0.625.

For the sequence AGAUCUGCAUGAAACAACATT against VPS16, the median seed-adjusted z-score is 0.306.

In the case of GGAACACCCGUUUAACAAATT against ASH2L, the median seed-adjusted z-score is -0.464.

Turning to AACCCUUUGUGGAACACCATT against PSMB4, the median seed-adjusted z-score is -0.16.

As to CUUCCUGGGUGUAAUGUUATT against IGSF1, the median seed-adjusted z-score was 0.258.

As to ACUCAACUCUGAUACUCCATT against DMRTC2, the median seed-adjusted z-score is 0.

Consider GAAAAGGGAUAACUACGAATT against HIVEP3, for which the median seed-adjusted z-score was 0.516.

For GGAGAAUGGUUCGACUGUUTT against CKAP5, the median seed-adjusted z-score is -1.87 (active).

For CUUAACCUGUGGAAUCGAATT against NIPA2, the median seed-adjusted z-score was -0.103.

On to GAUUGAUAGAGACAAUUCATT against RNGTT, for which the median seed-adjusted z-score is -1.55 (active).

Regarding GAAUUUUGUGGUUACACUATT against POLR1D, the median seed-adjusted z-score is -0.0409.

In the case of GUAUUCCAGCGAAUCCGAUTT against PAK7, the median seed-adjusted z-score is -0.202.

On to GGCUGUUCGAGUCCUGAAATT against FMO1, for which the median seed-adjusted z-score was 0.323.

For the sequence CCAUCGUGGUAGAUCCGUUTT against CBL, the median seed-adjusted z-score is -0.417.

Take GAAAUACAAGGAAUCUGAATT against TMTC4: the median seed-adjusted z-score was -1.16 (active).

Consider CAAAUUGCCUCGUCAAAGATT against DNTT, for which the median seed-adjusted z-score is 0.316.

As for CAGAAGUCGUAGUCAUGAATT against RBM39, the median seed-adjusted z-score is -1.82 (active).

As to GGAUUUUGCCUUAGCGGUATT against OSBPL8, the median seed-adjusted z-score was 0.231.

With CAGUGGUAAGAAAGAGAAATT against NRCAM, the median seed-adjusted z-score was -0.0304.

For the sequence GCACGAUAUAUAUAGCUAUTT against RIPK2, the median seed-adjusted z-score is 0.176.

For the sequence CCACGGCUGCAACAUCUUUTT against PDE2A, the median seed-adjusted z-score was -0.2.

In the case of CCCUAUCAAUUUCUAUGGATT against MPP4, the median seed-adjusted z-score is 0.13.

For CCAUCUAUUCAGAGACGUATT against MUTYH, the median seed-adjusted z-score is 0.024.

On to CUCCUACAGUGCUAUCAGATT against ENPP2, for which the median seed-adjusted z-score was -0.305.

Consider CCUCAAGCCUGUAGAAGAATT against SMNDC1, for which the median seed-adjusted z-score was -1.54 (active).

Turning to CCCUAAAUGUAUCUCGGAATT against GRIN3A, the median seed-adjusted z-score is 0.241.

Take AGCUGACCGAGUUCCUGCATT against GAL3ST1: the median seed-adjusted z-score was 0.263.

Consider GGCCUAUCCUGAUUCUGAUTT against RND2, for which the median seed-adjusted z-score was -0.0613.

For the sequence CAAUAAGGCUCAUGCACAATT against GNAQ, the median seed-adjusted z-score was -1.23 (active).

Regarding CUAAGACCAGUAUAGUAAATT against ARF6, the median seed-adjusted z-score is -0.805.

In the case of GACUCAAUGCUACUAUCAATT against ADAM32, the median seed-adjusted z-score is 1.75 (active).

Regarding GCUGGUUUAUUUAACUCGATT against E2F6, the median seed-adjusted z-score was -0.299.

Take GGCUGGAUGUCAUUGAGAATT against SRGAP3: the median seed-adjusted z-score is -0.0961.

As to GGAGCUUCAGGUUGUCCGATT against RPUSD3, the median seed-adjusted z-score is 0.303.

As for CCUACUCAAUGUGAUAUAUTT against ADAMDEC1, the median seed-adjusted z-score was 0.0106.

Regarding GAUCCGCACGGACUGCUUUTT against ACVRL1, the median seed-adjusted z-score is -0.361.

Regarding UCCCAAACCUUCACCAUCATT against THAP8, the median seed-adjusted z-score is -0.872.

For GCAUGUAUCUGCUUGAUAUTT against ODC1, the median seed-adjusted z-score is -1.64 (active).

As for UCACGGCUCUGUUGAAUGUTT against DUSP4, the median seed-adjusted z-score is -0.176.

Take GCUUUCAUCGGCUCCAUAATT against CARM1: the median seed-adjusted z-score was 0.317.

As to “AAAGCGCAAUUGGUGGUAATT against DYNLT1”, the median seed-adjusted z-score is 0.764.

Regarding CAGCGAUGCUACGACAAUATT against PHF17, the median seed-adjusted z-score is 1.01 (active).

For CCAGUUCGCUAUCACCAAATT against MATN1, the median seed-adjusted z-score is -0.271.

CGGCUACGACGAUUACGAATT against MYO15A: the median seed-adjusted z-score was 0.0508.

In the case of GGGCUAGAUCUGUAUCUUATT against TSC22D3, the median seed-adjusted z-score was 0.0129.

Turning to CCAGGGACCAAGAGAAAGATT against RCE1, the median seed-adjusted z-score is -1.19 (active).

Consider GCAGAGUGCUUCCCAGUGATT against JRK, for which the median seed-adjusted z-score was -0.624.

Consider GCCGUUUCAUGUUUGUCUATT against TRPV1, for which the median seed-adjusted z-score was -0.12.

As for GAACUAUGCUAUACCAGAATT against IQCH, the median seed-adjusted z-score was 0.

On to CCCAGGCUCGAAUCCCAUATT against PLD3, for which the median seed-adjusted z-score is 0.066.

With CCUCCUCACCAAACCCAUUTT against SLC5A1, the median seed-adjusted z-score is -0.812.

Regarding GGCUCGAGAUUUAUACGAUTT against HECTD1, the median seed-adjusted z-score is -0.0588.

Turning to GGCAUAUGGUUAUCGAGGATT against EML4, the median seed-adjusted z-score is 0.958.

Regarding GAAUGACCAGAGACAUCUATT against INSR, the median seed-adjusted z-score was 0.172.

As for GGCUCAAUGUGGACUACAATT against HS3ST1, the median seed-adjusted z-score was 1.21 (active).

As to GGUUGUUUUGGAAACCGAATT against NAT12, the median seed-adjusted z-score was -0.0807.

For the sequence CACUGAUUCUGAAGGCGAATT against RPS6KA1, the median seed-adjusted z-score is 0.194.

As for GCAUCGGCAUCUUCACGCUTT against FZD5, the median seed-adjusted z-score is -0.129.

Regarding GGAAAUCUCGUGAUUUUCATT against TEAD1, the median seed-adjusted z-score is 1.31 (active).

GUAUUUCGAGUAAGUCUAATT against TTPA: the median seed-adjusted z-score is -0.208.

As for GAUUUAUGCUAGCUCUAAATT against CFL2, the median seed-adjusted z-score was -0.148.

Turning to GAGUUGAAAAUGACAAUGATT against CLSTN1, the median seed-adjusted z-score was 0.0811.

With GGAGAUAGCUUUGCCUAUATT against RBM15B, the median seed-adjusted z-score was -0.183.

Turning to GUUCAUAUGUGACAUCUUUTT against ZFP36L1, the median seed-adjusted z-score was -0.933.

With GGGAAGCACUGGUCGAAGATT against DTD1, the median seed-adjusted z-score is -1.58 (active).

For the sequence GCAUCUUCACCAAAGUCAUTT against RHEBL1, the median seed-adjusted z-score was -0.268.

Consider “CCAAUUCUACAAAAGCAAATT against SRD5A3”, for which the median seed-adjusted z-score was -0.165.

Regarding GAUGUUCCCUAUAUGCAAATT against CLDN10, the median seed-adjusted z-score is 0.0399.

Take GGAGUGACCGGAAACAUCATT against PRKCD: the median seed-adjusted z-score was -0.236.

Consider CGCAUUGCUUACUUACAAATT against PCDHA10, for which the median seed-adjusted z-score was 0.0404.
